High-throughput results deposited in PubChem BioAssay by National Center for Advancing Translational Sciences (NCATS).
D2 PAM-1: HTS Assay for Positive Allosteric Modulators of the Human D2 Dopamine Receptor: Primary Screen for Potentiators; D(2) dopamine receptor (Homo sapiens), P14416; 340,000 tested, 0.34% active; HEK293 T-REx D2, calcium flux, EC20 dopamine potentiation; potentiation, % at 10 µM;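 active = potentiation over 3 SD above the plate norm, cut at about 30% in these data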; note: 0% is about no effect
Target sequence (P14416 whole entry, looked up): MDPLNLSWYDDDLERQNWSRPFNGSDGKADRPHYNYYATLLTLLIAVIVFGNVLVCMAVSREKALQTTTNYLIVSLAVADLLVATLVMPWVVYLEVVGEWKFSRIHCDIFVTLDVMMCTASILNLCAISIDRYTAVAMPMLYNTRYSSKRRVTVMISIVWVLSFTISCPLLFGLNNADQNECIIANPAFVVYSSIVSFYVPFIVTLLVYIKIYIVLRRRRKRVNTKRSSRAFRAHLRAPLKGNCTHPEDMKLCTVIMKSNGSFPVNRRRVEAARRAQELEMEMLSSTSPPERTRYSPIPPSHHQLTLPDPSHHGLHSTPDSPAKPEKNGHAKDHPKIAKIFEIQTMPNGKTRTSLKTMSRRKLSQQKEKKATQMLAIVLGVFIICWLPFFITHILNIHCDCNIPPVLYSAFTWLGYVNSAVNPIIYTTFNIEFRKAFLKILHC
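Cells plated with tetracycline inducer and held overnight at 30 C; calcium dye loaded 30–90 min at room temperature; baseline taken, compound added and read 180 s; EC20 dopamine then added and read 180 s.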
D2 ag-1: HTS Assay for Allosteric Agonists of the Human D2 Dopamine Receptor: Primary Screen for Agonists. D(2) dopamine receptor (Homo sapiens), P14416. HEK293 T-REx D2 cells, calcium flux agonist mode. activation, % at 2 µM. 340,000 tested, 0.53% active;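 active = activation over 3 SD above normal in the single-dose calcium agonist read, cut at about 30% in these data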; note: 0% is about no effect
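In this primary screen, compounds producing a positive calcium signal within 180 s of addition to tetracycline-induced, force-coupled HEK293 Trex D2 cells are flagged; cells are dye-loaded with a no-wash calcium kit beforehand.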
D2 antag: HTS Assay for Allosteric Antagonists of the Human D2 Dopamine Receptor: Primary Screen for Antagonists. HEK293 TREx D2 cells, calcium flux, dopamine EC80. inhibition, % at 10 µM. 340,000 tested, 2% active; in the data active = inhibition above about 30%; inactive = below that, where a call was filed; note: 0% is about no effect
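Tetracycline-induced HEK293 T-REx cells expressing D2 force-coupled to calcium signalling were dye-loaded, exposed to compound for 180 s, then challenged with an EC80 of dopamine; calcium flux was followed kinetically for a further 180 s.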
D2 ag-2: Beta-Arrestin HTS for Positive Allosteric Modulators of the Human D2 Dopamine Receptor: Agonists; 360,000 tested, 0.084% active; DiscoveRx PathHunter D2 beta-arrestin, luminescence, 90 min; 100% = 57 uM dopamine signal; activation, % (no concentration beside the values); AID 624465, 2012; in the data active = activation above about 40%; inconclusive = between about 15% and that limit
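DiscoveRx PathHunter D2 beta-arrestin cells (2,100/well) attached overnight, then compound-stimulated 90 min at 37 C in HBSS/10 mM HEPES/0.1% Tween-20 buffer; beta-galactosidase complementation read by luminescence after 1 h at ambient temperature. Dopamine 57 uM final (EC100) as control.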
D2 PAM-2: Beta-Arrestin HTS for Positive Allosteric Modulators of the Human D2 Dopamine Receptor: Potentiators; D(2) dopamine receptor (Homo sapiens), P14416; AID 624464, 2012; potentiation, % (no concentration beside the values); DiscoveRx D2 beta-arrestin cells, luminescence, 90 min; 100% = 57 uM dopamine signal; 360,000 tested, 0.23% active; in the data active = potentiation above about 50%; inconclusive = mostly about 30% to 49%
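D2 cells co-treated with compound plus 50 nM dopamine (EC20) for 90 min at 37 deg C to detect potentiation. Beta-arrestin recruitment was read as enzyme-fragment luminescence after 1 h at ambient temperature. Full response was set by 57 uM dopamine.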
Active calls of the source: *; ! = not active in a repeat. A selection: hits, their analogues and other compounds. The true share with any hit is near 2.4%.

Screening CCc1ccc(CNC(=O)c2ccc(OC)c(OC3CCN(C(C)C)CC3)c2)nc1 returned D2 PAM-1 -9.7, D2 ag-1 0.6, D2 antag 42.0*, D2 ag-2 4.2 and D2 PAM-2 -23.4.
Screening CCN1CCN(CCNC(=O)c2ccc3c(c2)N(Cc2cccc(Cl)c2)C(=O)c2ccccc2S3=O)CC1 (stereo not given) returned D2 PAM-1 -1.2, D2 ag-1 0.1, D2 antag 40.3*, D2 ag-2 -8.9 and D2 PAM-2 -38.1.
For CCOC(=O)c1ccc(CN2C(=O)c3ccccc3S2(=O)=O)cc1 the results were D2 PAM-1 9.0, D2 ag-1 2.2, D2 antag -16.0, D2 ag-2 -6.9 and D2 PAM-2 1.9.
`CC(=O)c1ccc(NC(=O)C2(c3ccccc3)CCOCC2)cc1` gave D2 PAM-1 -0.5, D2 ag-1 0.2, D2 antag 2.3, D2 ag-2 0.5 and D2 PAM-2 -20.6.
CN1CCN(C(c2ccc(F)cc2)c2nnnn2Cc2cccs2)CC1 (stereo not given) was read as D2 ag-2 -5.3 and D2 PAM-2 -17.7.
Screening Nc1ccccc1Nc1cc(-c2cccc(Cl)c2)nn1-c1ccccc1 returned D2 PAM-1 6.4, D2 ag-1 0.9, D2 antag -4.8, D2 ag-2 inconclusive and D2 PAM-2 67.6*.
For Cc1cc(Cl)ccc1OCC(O)CN1C(C)CCCC1C (stereo not given) the results were D2 PAM-1 0.2, D2 ag-1 -0.3 and D2 antag 31.2*.
Cc1ccc(-c2nnc(Sc3nc4ccccc4o3)c3ccccc23)cc1 was read as D2 PAM-1 8.7, D2 ag-1 1.1, D2 antag 15.1, D2 ag-2 -1.3 and D2 PAM-2 -5.6.
For COc1ccc([N+](=O)[O-])cc1NC(=S)NC(NC(=O)Cc1ccc(OC)c(OC)c1)C(Cl)(Cl)Cl (stereo not given) the results were D2 PAM-1 -18.3, D2 ag-1 -0.7, D2 antag 73.9*, D2 ag-2 -4.1 and D2 PAM-2 -26.7.
CCc1ccccc1NC(=O)Cn1c(=O)n(Cc2ccccc2)c(=O)c2c(C)c(C(=O)N(C)C)sc21 was read as D2 PAM-1 4.0.
Screening CCn1nc(C)c2c(-c3ccccc3)cc(=O)n(C(C)C(=O)Nc3ccc(OC)c(OC)c3)c21 (stereo not given) returned D2 PAM-1 -9.1 and D2 ag-1 1.9.
For Cc1ccc(NC(=O)C2CCCN(S(=O)(=O)c3ccc(C)cc3)C2)cc1 (stereo not given) the results were D2 PAM-1 0.2 and D2 ag-1 -1.5.
CCN1CCN(c2nc(N(C)c3ccccc3)nc(N)c2[N+](=O)[O-])CC1 was read as D2 PAM-1 -19.5, D2 ag-1 5.0, D2 antag 49.5*, D2 ag-2 -1.7 and D2 PAM-2 -13.6.
Cc1nc2c3ccccc3nc(NNC(=O)CCC(=O)N3CCN(c4ccccc4)CC3)n2n1 was read as D2 PAM-1 0.6, D2 ag-1 30.9*!, D2 antag 27.4, D2 ag-2 3.4 and D2 PAM-2 -2.6.
`N/C(=N\c1nc2c(c(=O)[nH]1)CCC2)Nc1ccccc1` gave D2 PAM-1 -4.8, D2 ag-1 -0.2, D2 antag 30.0*, D2 ag-2 2.5 and D2 PAM-2 -1.0.
Screening Cn1nc(-c2ccc(Cl)cc2)c2cc(C(=O)NCCCN3CCCC3)sc21 returned D2 PAM-1 -26.2, D2 ag-1 0.2, D2 antag 33.0*, D2 ag-2 13.8 and D2 PAM-2 10.9.
For O=C(NCc1ccc2c(c1)OCO2)C1CCC(CNS(=O)(=O)c2cccc3nsnc23)CC1 (stereo not given) the results were D2 PAM-1 -1.0, D2 ag-1 -0.8, D2 antag 35.0*, D2 ag-2 -5.5 and D2 PAM-2 0.6.
`COc1ccccc1CNC(=O)c1cc(Sc2cccc(Cl)c2)nc2ccccc12` gave D2 PAM-1 -0.3 and D2 ag-1 -0.3.
For Cc1ccc(C)c(Cn2c3ccccc3c3cnn(CC(=O)NC4CCCCCC4)c(=O)c32)c1 the results were D2 PAM-1 2.9 and D2 ag-1 0.5.
For CCN1CCCC1CNC(=O)c1cc2c(OC)cccc2[nH]1 (stereo not given) the results were D2 ag-2 -2.7 and D2 PAM-2 -24.4.
For CC(c1ccco1)N(C(=O)c1ccccc1F)c1ccccn1 (stereo not given) the results were D2 PAM-1 1.3, D2 ag-1 -0.3, D2 antag -0.7, D2 ag-2 0.5 and D2 PAM-2 -1.1.
For CCCN1C2CCCC1CC(NC(=S)Nc1cccc(C)c1C)C2 (stereo not given) the results were D2 PAM-1 -10.2, D2 ag-1 -0.1, D2 antag -16.0, D2 ag-2 -3.3 and D2 PAM-2 -13.2.
Screening COC(=O)NC(=S)Nc1ccc(Oc2ccc(Cl)cc2Cl)c(Cl)c1 returned D2 PAM-1 36.3*, D2 ag-2 -1.3 and D2 PAM-2 -6.9.
`Cc1cccc(-c2noc(-c3cc(C(C)C)[nH]n3)n2)c1` gave D2 PAM-1 -1.0 and D2 ag-1 0.4.
C=CCC(NCc1ccccc1)c1ccc(OC)cc1 (stereo not given) was read as D2 PAM-1 -8.4, D2 ag-1 0.6, D2 antag -23.2, D2 ag-2 -6.3 and D2 PAM-2 -5.6.
Oc1ccc(C(=S)N2CCCC2)cc1 was read as D2 PAM-1 -5.5, D2 ag-1 0.5, D2 antag 9.2, D2 ag-2 -2.2 and D2 PAM-2 -4.0.
For CN1CCN(c2nc(-c3ccccc3)ncc2S(=O)(=O)c2ccccc2)CC1 the results were D2 PAM-1 -22.2, D2 ag-1 -0.7, D2 antag 54.3*, D2 ag-2 -7.7 and D2 PAM-2 -5.8.
`CC(=O)[C@@H]1[C@@H](C(=O)c2ccccc2)[C@]2(C(=O)Nc3ccccc32)[C@H]2C=Cc3cc(F)ccc3N12` gave D2 PAM-1 11.8, D2 ag-1 1.8, D2 antag 7.1, D2 ag-2 -2.1 and D2 PAM-2 -4.1.
COc1cccc(NC(=O)[C@H](Cc2ccccc2)NC(=O)[C@@H]2Cc3ccccc3CN2)c1 was read as D2 PAM-1 5.7, D2 ag-1 -0.4, D2 antag 35.4*, D2 ag-2 -1.2 and D2 PAM-2 -11.2.
